Measured values from PubChem BioAssay (NCATS).
Inconclusive results are not listed. Calls of active or inactive are those of the source. Unless noted, calls follow the shape of the dose curve; as a rule, active = well fitted curve in the direction sought with a large enough effect; inconclusive = small, poorly fitted or top-dose-only effect, or another doubt; inactive = no such curve, though single readings can be large; an effect the other way counts as inactive or inconclusive.

biological target: ATP-dependent DNA helicase Q1 (Homo sapiens) (UniProt P46063); assay: qHTS Validation Assay for Inhibitors of RecQ-Like Dna Helicase 1 (RECQ1) (AID 2353); conditions: recombinant RECQ1 helicase DNA unwinding assay; series mostly up to 25.6 µM; activity change, negative = inhibition: at the top concentration; also: potency is read from the fitted curve at half-maximal effect;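 as to activity change, negative = inhibition: plate controls were DMSO vehicle for no effect and enzyme-free control for full effect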
Sequence (P46063 whole entry, looked up): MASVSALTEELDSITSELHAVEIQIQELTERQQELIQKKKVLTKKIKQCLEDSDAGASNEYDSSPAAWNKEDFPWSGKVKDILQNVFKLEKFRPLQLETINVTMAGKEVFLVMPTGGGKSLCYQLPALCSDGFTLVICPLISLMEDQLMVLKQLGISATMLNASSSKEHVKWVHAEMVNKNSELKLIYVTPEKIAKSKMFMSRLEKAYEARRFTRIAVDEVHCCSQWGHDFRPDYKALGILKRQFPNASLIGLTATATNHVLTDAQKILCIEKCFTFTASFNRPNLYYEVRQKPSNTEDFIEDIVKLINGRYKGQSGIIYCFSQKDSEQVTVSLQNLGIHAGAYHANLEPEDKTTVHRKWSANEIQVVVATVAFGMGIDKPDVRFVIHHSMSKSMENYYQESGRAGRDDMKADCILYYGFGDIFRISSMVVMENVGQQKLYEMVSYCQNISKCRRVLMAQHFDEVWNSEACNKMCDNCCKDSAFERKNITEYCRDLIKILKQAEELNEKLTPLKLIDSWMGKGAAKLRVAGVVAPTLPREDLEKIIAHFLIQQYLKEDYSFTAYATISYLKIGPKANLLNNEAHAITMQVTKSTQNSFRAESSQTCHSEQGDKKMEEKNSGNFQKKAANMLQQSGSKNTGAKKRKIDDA
Procedure, shortened: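 RECQ1T1 50 nM; forked duplex (20 bp + 30-nt ss tails) 200 nM, ATP 2 mM final; pH 8.0, 2 mM MgCl2, 2.5 ug/ml poly(dI-dC); 15 min compound preincubation; discontinuous kinetic read over 2 h at RT.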

Row | Structure (SMILES) | activity change, negative = inhibition | Potency
1 | C=C(C)[C@H]1CN[C@H](C(=O)O)[C@H]1CC(=O)O | 1.19% (inactive) | 
2 | CC(C)N(CCC(C(N)=O)(c1ccccc1)c1ccccn1)C(C)C (stereo unspecified) |  | inactive
3 | O=C(O)CCCc1ccc(N(CCCl)CCCl)cc1 | -5.13% (inactive) | 
4 | NCCc1ccc(O)cc1 | 1.81% (inactive) | 
5 | CCC1(c2ccc(N)cc2)CCC(=O)NC1=O (stereo unspecified) | -0.112% (inactive) | 
6 | C[C@]12CCC(=O)C=C1CC[C@@H]1[C@@H]2CC[C@]2(C)C(=O)CC[C@@H]12 | 0.118% (inactive) | 
7 | CC(C)c1cccc(C(C)C)c1O | -2.81% (inactive) | 
8 | CC(C)(C)NCC(O)c1ccccc1Cl (stereo unspecified) | 2.48% (inactive) | 
9 | CCCCC/C=C\C/C=C\C/C=C\C/C=C\CCCC(=O)NCC(=O)O |  | 3.98 µM (active)
10 | CC(NC(C)(C)C)C(=O)c1cccc(Cl)c1 (stereo unspecified) | 2.22% (inactive) | 
11 | O=P1(N(CCCl)CCCl)NCCCO1 (stereo unspecified) | -2.88% (inactive) | 
12 | O=C(CCCN1CCC2(CC1)C(=O)NCN2c1ccccc1)c1ccc(F)cc1 | -6.53% (inactive) | 
13 | O=c1[nH]oc2c1CCNC2 | -0.0526% (inactive) | 
14 | CN1C(=O)CCS(=O)(=O)C1c1ccc(Cl)cc1 (stereo unspecified) | -3.47% (inactive) | 

biological target: RecQ-like DNA helicase BLM (Homo sapiens) (UniProt P54132); assay: qHTS Validation Assay for Inhibitors of Bloom's syndrome helicase (BLM) (AID 2364); conditions: BLM helicase DNA unwinding, fluorescence, in vitro; series mostly up to 57.1 µM; activity change, negative = inhibition: at the top concentration;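 also: plate controls were DMSO vehicle for no effect and enzyme-free control for full effect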
Sequence (P54132 whole entry, looked up): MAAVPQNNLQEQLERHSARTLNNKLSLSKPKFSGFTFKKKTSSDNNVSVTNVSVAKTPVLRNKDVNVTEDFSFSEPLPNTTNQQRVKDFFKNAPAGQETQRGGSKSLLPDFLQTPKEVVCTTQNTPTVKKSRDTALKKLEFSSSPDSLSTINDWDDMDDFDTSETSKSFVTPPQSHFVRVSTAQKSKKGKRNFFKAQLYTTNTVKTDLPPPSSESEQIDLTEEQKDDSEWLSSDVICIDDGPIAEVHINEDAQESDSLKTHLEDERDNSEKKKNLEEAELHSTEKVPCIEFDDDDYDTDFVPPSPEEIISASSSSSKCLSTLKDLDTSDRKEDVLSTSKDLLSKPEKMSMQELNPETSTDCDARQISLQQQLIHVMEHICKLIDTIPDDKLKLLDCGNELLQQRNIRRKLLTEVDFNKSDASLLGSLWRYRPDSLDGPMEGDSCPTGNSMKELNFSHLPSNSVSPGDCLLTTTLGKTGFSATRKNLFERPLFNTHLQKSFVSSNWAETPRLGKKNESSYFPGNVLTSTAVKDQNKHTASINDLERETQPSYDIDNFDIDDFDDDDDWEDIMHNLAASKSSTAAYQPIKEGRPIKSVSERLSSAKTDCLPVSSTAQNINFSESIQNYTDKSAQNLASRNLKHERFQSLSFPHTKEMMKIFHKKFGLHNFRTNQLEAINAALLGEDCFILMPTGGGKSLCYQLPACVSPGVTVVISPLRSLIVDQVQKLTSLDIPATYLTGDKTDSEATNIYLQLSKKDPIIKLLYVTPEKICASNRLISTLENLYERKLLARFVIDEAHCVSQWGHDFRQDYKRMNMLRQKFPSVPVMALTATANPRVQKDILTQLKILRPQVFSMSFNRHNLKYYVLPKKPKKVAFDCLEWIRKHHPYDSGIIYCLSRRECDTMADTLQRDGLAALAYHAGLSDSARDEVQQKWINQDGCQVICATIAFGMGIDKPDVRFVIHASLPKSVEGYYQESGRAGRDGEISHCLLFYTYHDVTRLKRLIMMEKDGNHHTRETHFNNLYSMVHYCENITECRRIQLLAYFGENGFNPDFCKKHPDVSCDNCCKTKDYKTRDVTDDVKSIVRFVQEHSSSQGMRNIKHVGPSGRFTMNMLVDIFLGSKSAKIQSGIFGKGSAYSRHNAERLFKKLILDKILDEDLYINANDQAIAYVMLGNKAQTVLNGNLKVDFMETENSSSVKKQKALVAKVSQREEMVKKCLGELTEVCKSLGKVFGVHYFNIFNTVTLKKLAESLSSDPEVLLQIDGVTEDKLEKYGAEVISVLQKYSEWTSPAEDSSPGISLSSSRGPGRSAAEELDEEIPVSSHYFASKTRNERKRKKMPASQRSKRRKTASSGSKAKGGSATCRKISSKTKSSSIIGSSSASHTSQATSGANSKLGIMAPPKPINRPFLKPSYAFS
Procedure, shortened: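 Forked 20-bp duplex substrate (200 nM, TAMRA/BHQ-2) plus 2 mM ATP added after 15 min compound preincubation with 50 nM enzyme, pH 8.0, poly(dI-dC) 2.5 ug/ml. Strand separation followed by fluorescence (525/598 nm) over 2 h, normalized to enzyme-free and DMSO controls.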

Row | Structure (SMILES) | activity change, negative = inhibition
15 | CC(C)N(CCC(C(N)=O)(c1ccccc1)c1ccccn1)C(C)C (stereo unspecified) | -7.37% (inactive)
16 | CCC1(c2ccc(N)cc2)CCC(=O)NC1=O (stereo unspecified) | -11.5% (inactive)
17 | CCCCC/C=C\C/C=C\C/C=C\C/C=C\CCCC(=O)NCC(=O)O | 25.7% (inactive)
18 | O=P1(N(CCCl)CCCl)NCCCO1 (stereo unspecified) | -4.54% (inactive)
19 | CN1C(=O)CCS(=O)(=O)C1c1ccc(Cl)cc1 (stereo unspecified) | -8.52% (inactive)

system: not listed separately; assay: High Content Imaging Cell-Based qHTS for Inhibitors of the mTORC1 Signaling Pathway in MEF (Tsc2-/-, p53-/-) Cells (AID 2666); conditions: at 38.3 µM (top of the series);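 also: percent of cells scored positive for phospho-rpS6 Ser235/236 immunostaining by imaging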
Procedure, shortened: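 Tsc2-/-, p53-/- MEFs (empty-vector stable) grown in DMEM + 10% FBS were exposed to compounds for 24 hrs at 37 degree Celsius, fixed, and stained with Alexa-488 anti-phospho-rpS6 Ser235/236 plus Hoechst. Imaging gave the percentage of positive cells per well.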

Row | Structure (SMILES) | outcome
20 | C=C(C)[C@H]1CN[C@H](C(=O)O)[C@H]1CC(=O)O | inactive
21 | CC(C)N(CCC(C(N)=O)(c1ccccc1)c1ccccn1)C(C)C (stereo unspecified) | inactive
22 | O=C(O)CCCc1ccc(N(CCCl)CCCl)cc1 | inactive
23 | NCCc1ccc(O)cc1 | inactive
24 | CCC1(c2ccc(N)cc2)CCC(=O)NC1=O (stereo unspecified) | inactive
25 | CC(C)c1cccc(C(C)C)c1O | inactive
26 | CC(C)(C)NCC(O)c1ccccc1Cl (stereo unspecified) | inactive
27 | CCCCC/C=C\C/C=C\C/C=C\C/C=C\CCCC(=O)NCC(=O)O | inactive
28 | Cc1ncsc1CCCl | inactive
29 | CC(NC(C)(C)C)C(=O)c1cccc(Cl)c1 (stereo unspecified) | inactive
30 | O=P1(N(CCCl)CCCl)NCCCO1 (stereo unspecified) | inactive
31 | O=C(CCCN1CCC2(CC1)C(=O)NCN2c1ccccc1)c1ccc(F)cc1 | inactive
32 | O=c1[nH]oc2c1CCNC2 | inactive
33 | COc1ccc2c(c1OC)C(=O)O[C@H]2[C@@H]1c2cc3c(cc2CCN1C)OCO3 | inactive
34 | CN1C(=O)CCS(=O)(=O)C1c1ccc(Cl)cc1 (stereo unspecified) | inactive

system: not listed separately; assay: High Content Imaging Cell-Based qHTS for Inhibitors of the mTORC1 Signaling Pathway in MEF Cells (AID 2667); conditions: series mostly up to 38.3 µM; activity change, negative = inhibition: at the top concentration;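 also: Tsc2-/- p53-/- MEFs stably re-expressing wild-type Tsc2 exposed 24 h; plate controls were DMSO wells for no effect and rapamycin control wells for full effect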
Procedure, shortened: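 Tsc2-/-, p53-/- MEFs stably re-expressing WT Tsc2, grown in DMEM + 10% FBS, were treated with compounds for 24 hrs at 37 degree Celsius, fixed, and stained with Alexa-488 phospho-rpS6 Ser235/236 antibody plus Hoechst; results given as % positive cells.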

Row | Structure (SMILES) | activity change, negative = inhibition | outcome
35 | C=C(C)[C@H]1CN[C@H](C(=O)O)[C@H]1CC(=O)O | -100% (inactive) | 
36 | CC(C)N(CCC(C(N)=O)(c1ccccc1)c1ccccn1)C(C)C (stereo unspecified) |  | inactive
37 | O=C(O)CCCc1ccc(N(CCCl)CCCl)cc1 | -100% (inactive) | 
38 | NCCc1ccc(O)cc1 | -100% (inactive) | 
39 | CCC1(c2ccc(N)cc2)CCC(=O)NC1=O (stereo unspecified) | -100% (inactive) | 
40 | CC(C)c1cccc(C(C)C)c1O | -100% (inactive) | 
41 | CC(C)(C)NCC(O)c1ccccc1Cl (stereo unspecified) | -100% (inactive) | 
42 | CCCCC/C=C\C/C=C\C/C=C\C/C=C\CCCC(=O)NCC(=O)O | -100% (inactive) | 
43 | Cc1ncsc1CCCl | -100% (inactive) | 
44 | CC(NC(C)(C)C)C(=O)c1cccc(Cl)c1 (stereo unspecified) | -100% (inactive) | 
45 | O=P1(N(CCCl)CCCl)NCCCO1 (stereo unspecified) | -100% (inactive) | 
46 | O=C(CCCN1CCC2(CC1)C(=O)NCN2c1ccccc1)c1ccc(F)cc1 | -100% (inactive) | 
47 | O=c1[nH]oc2c1CCNC2 | -100% (inactive) | 
48 | COc1ccc2c(c1OC)C(=O)O[C@H]2[C@@H]1c2cc3c(cc2CCN1C)OCO3 | -100% (inactive) | 
49 | CN1C(=O)CCS(=O)(=O)C1c1ccc(Cl)cc1 (stereo unspecified) | -100% (inactive) | 

system: not listed separately; assay: Cytometry Cell-Based qHTS for Inhibitors of the mTORC1 Signaling Pathway in MEF cells (AID 2668); conditions: mTORC1 pathway readout; series mostly up to 38.3 µM; activity change, negative = inhibition: at the top concentration;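 also: Tsc2-/- p53-/- mouse embryonic fibroblasts stably re-expressing wild-type Tsc2; percent cells positive for phospho-rpS6 Ser235/236 relative to propidium iodide stain; plate controls were DMSO wells for no effect and 7.5 nM rapamycin control wells for full effect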
Procedure, shortened: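 Tsc2-/-, p53-/- MEFs re-expressing WT Tsc2; cpd 24 hrs, 37 degree Celsius; PFA fix, Alexa-488 p-rpS6 (Ser235/236) Ab 2 hrs RT, PI counterstain; Acumen 488nm scan; p-S6/PI ratio → % positive cells; PI count = viability.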

Row | Structure (SMILES) | activity change, negative = inhibition | outcome
50 | C=C(C)[C@H]1CN[C@H](C(=O)O)[C@H]1CC(=O)O | 6.07% (inactive) | 
51 | CC(C)N(CCC(C(N)=O)(c1ccccc1)c1ccccn1)C(C)C (stereo unspecified) |  | inactive
52 | O=C(O)CCCc1ccc(N(CCCl)CCCl)cc1 | -14.7% (inactive) | 
53 | NCCc1ccc(O)cc1 | 12.9% (inactive) | 
54 | CCC1(c2ccc(N)cc2)CCC(=O)NC1=O (stereo unspecified) | 0.534% (inactive) | 
55 | CC(C)c1cccc(C(C)C)c1O | -0.398% (inactive) | 
56 | CC(C)(C)NCC(O)c1ccccc1Cl (stereo unspecified) | -4.64% (inactive) | 
57 | CCCCC/C=C\C/C=C\C/C=C\C/C=C\CCCC(=O)NCC(=O)O | 1.39% (inactive) | 
58 | Cc1ncsc1CCCl | -2.86% (inactive) | 
59 | CC(NC(C)(C)C)C(=O)c1cccc(Cl)c1 (stereo unspecified) | 10.4% (inactive) | 
60 | O=P1(N(CCCl)CCCl)NCCCO1 (stereo unspecified) | 5.95% (inactive) | 
61 | O=C(CCCN1CCC2(CC1)C(=O)NCN2c1ccccc1)c1ccc(F)cc1 | -26.9% (inactive) | 
62 | O=c1[nH]oc2c1CCNC2 | 7.78% (inactive) | 
63 | COc1ccc2c(c1OC)C(=O)O[C@H]2[C@@H]1c2cc3c(cc2CCN1C)OCO3 | 1.95% (inactive) | 
64 | CN1C(=O)CCS(=O)(=O)C1c1ccc(Cl)cc1 (stereo unspecified) | -4.58% (inactive) | 

system: not listed separately; assay: Validation screen for inhibitors of Lassa infection (AID 463096; calls by dose curve; also: % is scaled to controls: 0 for no effect and ±100 for the full control effect); conditions: Lassa virus infection, cell-based; series mostly up to 46.1 µM; activity change, negative = inhibition: at the top concentration

Row | Structure (SMILES) | activity change, negative = inhibition | outcome
65 | C=C(C)[C@H]1CN[C@H](C(=O)O)[C@H]1CC(=O)O | -17.4% (inactive) | 
66 | O=C(NCC1CCCCN1)c1cc(OCC(F)(F)F)ccc1OCC(F)(F)F (stereo unspecified) | 0.275% (inactive) | 
67 | CC(C)N(CCC(C(N)=O)(c1ccccc1)c1ccccn1)C(C)C (stereo unspecified) |  | inactive
68 | CCOC(=O)C1=C(C)NC(C)=C(C(=O)OC)C1c1cccc([N+](=O)[O-])c1 (stereo unspecified) | -19.7% (inactive) | 
69 | O=C(O)CCCc1ccc(N(CCCl)CCCl)cc1 | -35.3% (inactive) | 
70 | NCCc1ccc(O)cc1 | 24.3% (inactive) | 
71 | CCC1(c2ccc(N)cc2)CCC(=O)NC1=O (stereo unspecified) | -14% (inactive) | 
72 | CC(=O)N1CCN(c2ccc(OC[C@H]3CO[C@](Cn4ccnc4)(c4ccc(Cl)cc4Cl)O3)cc2)CC1 | -31.2% (inactive) | 
73 | C[C@]12CCC(=O)C=C1CC[C@@H]1[C@@H]2CC[C@]2(C)C(=O)CC[C@@H]12 | -4.41% (inactive) | 
74 | CC(C)c1cccc(C(C)C)c1O | 17.4% (inactive) | 
75 | CC(C)(C)NCC(O)c1ccccc1Cl (stereo unspecified) | -40.7% (inactive) | 
76 | CCCCC/C=C\C/C=C\C/C=C\C/C=C\CCCC(=O)NCC(=O)O | 2.45% (inactive) | 
77 | NC(=O)c1cnccn1 | 4.94% (inactive) | 
78 | O=c1[nH]cnc2[nH]ncc12 | -5.38% (inactive) | 
79 | CC(NC(C)(C)C)C(=O)c1cccc(Cl)c1 (stereo unspecified) | 41.6% (inactive) | 
80 | O=P1(N(CCCl)CCCl)NCCCO1 (stereo unspecified) | 6.98% (inactive) | 
81 | CC(C)NNC(=O)c1ccncc1 | 24.9% (inactive) | 
82 | O=c1[nH]oc2c1CCNC2 | -10.7% (inactive) | 
83 | Nc1cc(=O)[nH]c(N)n1 | 10.9% (inactive) | 
84 | CN1C(=O)CCS(=O)(=O)C1c1ccc(Cl)cc1 (stereo unspecified) | -6.4% (inactive) | 
85 | CN(C)C(=O)Oc1ccc[n+](C)c1 | -3.52% (inactive) | 
86 | COCCOC(=O)C1=C(C)NC(C)=C(C(=O)OC(C)C)C1c1cccc([N+](=O)[O-])c1 (stereo unspecified) | -20.6% (inactive) | 
